Outcome and AC50 data for 17 molecules are collected here from PubChem BioAssay (EPA / NIEHS).

Each structure is given as a SMILES string. “And” between values parts separate entries of the source, which are not always exact repeats. Equal entries are not always repeated. Records with an inconclusive call do not appear. More than one record can exist for a structure, and the calls need not agree. The source made the active and inactive calls. How the source made its calls, unless noted: active means hit-call score of the fitted dose curve at least 0.9, where 1 is the maximum; inactive means score below 0.9.

A short description of assay [1]: CCTE_Deisenroth_AIME_384WELL_CTox_Active: Cytotoxicity Assessment (CTOX) in CCTE's 384-well Estrogen Receptor Transactivation Assay with AIME metabolic competence (metabolism positive), Deisenroth Lab (AID 2284037; active means hit-call score of the fitted dose curve at least 0.9, where 1 is the maximum;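 further: chemicals first conditioned 2 h by alginate-bound induced rat liver S9 before cells; activity means signal loss indicating cell death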). In outline:
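VM7Luc4E2 breast cells received medium pre-incubated 2 h with chemical over alginate microspheres holding induced male Sprague Dawley rat liver S9; viability read 24 h later by protease-substrate fluorescence. Loss of signal, bidirectional fit, 0.002–200 uM.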

Assay [2] in a line: CCTE_Deisenroth_AIME_384WELL_CTox_Inactive: Cytotoxicity Assessment (CTOX) in CCTE's 384-well Estrogen Receptor Transactivation Assay without AIME metabolic competence (metabolism negative), Deisenroth Lab (AID 2284039; active means hit-call score of the fitted dose curve at least 0.9, where 1 is the maximum;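 further: cell viability via live-cell protease substrate cleaved to fluorescent probe; cells exposed 24 h to medium preincubated 2 h with alginate-water beads without S9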). In outline: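 Fluorescence from a live-cell protease substrate, read after 24 h in VM7Luc4E2 cells, indicated viability. Test medium came from a 2 h AIME step without hepatic S9 (alginate-water microspheres); concentrations spanned 0.002 - 200 uM, single technical replicate per run.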

A short description of assay [3]: CCTE_Shafer_MEA_acute_per_network_burst_spike_number_std: CCTE's Neural Acute Assay for Standard Deviation of Number of Spikes in a Network Burst, Shafer Lab (AID 2284020).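 Further: fitted for decrease in spike-number SD versus DMSO so actives lower it.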 In outline: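 Primary rat cortical neurons on 48-well MEAs (16 electrodes/well) recorded at DIV 13 or 15: 40-min baseline, then 40 min with compound (0.03-40 uM), 37 C. Value is percent change in SD of spikes per network burst, relative to DMSO.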

Assay [4] can be described thus: CCTE_Shafer_MEA_acute_per_network_burst_electrodes_number_mean: CCTE's Neural Acute Assay for Mean Number of Electrodes in a Network Burst, Shafer Lab (AID 2284021).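 Further: curves fitted for decreases only so hits reduce electrodes per burst.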 In outline:
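Percent change from baseline was computed as mean electrode count per network burst, comparing 40 min recordings before and during compound (0.03-40 uM) exposure. Cultures were rat cortical neurons at DIV 13 or 15, recorded on MEAs at 37 C with an adaptive 8x rms threshold.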

Assay [5] can be described thus: CCTE_Shafer_MEA_acute_network_burst_percentage: CCTE's Neural Acute Assay for Percentage of Network Bursts, Shafer Lab (AID 2284022).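 Further: curves fitted for loss so actives lower network burst percentage.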 In outline: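 Network burst percentage (spikes in network bursts divided by total spikes) recorded at 37 C over 40 min baseline and 40 min after compound, 0.03-40 uM, in rat cortical cultures at DIV 13 or 15. Analysed as percent change from baseline versus DMSO.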

The nature of assay [6]: CCTE_Shafer_MEA_acute_cross_correlation_area: CCTE's Neural Acute Assay for Area of Cross Correlation, Shafer Lab (AID 2284024).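 Further: area under pooled inter-electrode spike cross-correlation near zero lag as percent change from own baseline; curves fitted for loss of cross-correlation area so actives lower synchrony.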 Put shortly:
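Percent change in well-wide cross-correlation area (window around zero lag) between 40 min baseline and 40 min post-compound recordings, 37 C; rat cortical cultures on MEA at DIV 13 or 15, dosed 0.03-40 uM, wells needing >/= 10 active electrodes.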

A short description of assay [7]: CCTE_Shafer_MEA_acute_cross_correlation_HWHM: CCTE's Neural Acute Assay for Cross Correlation at Half Width at Half Maximum, Shafer Lab (AID 2284026).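 Further: percent change per well from pre-dose baseline in spike cross-correlogram half width; hits are a decrease in cross-correlogram half width relative to DMSO.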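 On Outcome: spontaneous network firing of rat primary cortical neurons on multiwell microelectrode arrays.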 In outline: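 Per-well percent change in cross-correlogram half width at half maximum, derived from 40-min recordings before and after compound (0.03-40 uM) at 37 C. Cultures were rat cortical neurons, DIV 13 or 15, with adaptive spike detection at 8x rms.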

Assay [8] in a line: CCTE_Shafer_MEA_acute_synchrony_index: CCTE's Neural Acute Assay for Synchrony, Shafer Lab (AID 2284027).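 Further: network synchrony index of spontaneous spiking in primary rat cortical neurons on MEAs; fitted for loss of signal so actives lower synchrony relative to DMSO.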 Put shortly: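 Spontaneous firing of mature rat cortical networks is captured extracellularly on microelectrode arrays at 37 C, with wells needing ≥10 active electrodes. Each compound (0.03-40 uM) is judged by the change in synchrony index from baseline over 40 min.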
Assay [9] addresses Estrogen receptor (Homo sapiens) (UniProt P03372). In words: CCTE_Deisenroth_AIME_384WELL_LUC_Shift: CCTE's 384-well Estrogen Receptor Transactivation Assay with AIME metabolic competence data shift (ERTA luciferase; difference in metabolism positive and negative), Deisenroth Lab (AID 2284041).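 Further: shift is response with S9 minus without S9 so positive means metabolism raised ER signal.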 Put shortly:
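Here, parent compounds undergo 2 h phase I metabolism by PB/BNF-induced rat S9 before 24 h transactivation in VM7Luc4E2 cells; the curve models S9-positive minus S9-negative response over a 10-point series.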

Assay [10] can be described thus: CCTE_Shafer_MEA_dev_firing_rate_mean: CCTE's Neural Network Formation Assay for Mean Firing Rate, Shafer Lab (AID 2284031). Put shortly:
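Developing rat cortical networks on MEA plates undergo 12-day compound exposure. Firing frequency, averaged across active electrodes, is integrated as area under the curve over four recording days, referenced to DMSO.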

A short description of assay [11]: CCTE_Shafer_MEA_dev_per_burst_spike_percent: CCTE's Neural Network Formation Assay for Percent of Spikes in a Burst, Shafer Lab (AID 2284032).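 On AC50: fitted as a decrease in burst spike percentage below DMSO baseline.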 Put shortly: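 Rat primary cortical neurons on 16-electrode MEA wells, dosed from plating day 0 for 12 days with renewal on DIV 5 and 9; spikes-in-bursts percentage averaged over bursting electrodes, collapsed as AUC across days 5, 7, 9, 12; loss direction versus DMSO.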

The nature of assay [12]: CCTE_Shafer_MEA_dev_active_electrodes_number: CCTE's Neural Network Formation Assay for Number of Active Electrodes, Shafer Lab (AID 2284040; active means hit-call score of the fitted dose curve at least 0.9, where 1 is the maximum;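 on AC50: potency for loss of active electrodes versus DMSO so lower counts are hits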). In outline:
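Rat cortical primary cultures, 1.5 x 10^5 cells/well, PEI-coated MEA, laminin drop. Continuous exposure DIV 0–12; full media/compound change DIV 5, 9. Readout: electrodes with mean firing ≥5 spikes/min; AUC across days; loss vs DMSO.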

Assay [13] is described as follows: CCTE_Shafer_MEA_dev_burst_rate: CCTE's Neural Network Formation Assay for Burst Rate, Shafer Lab (AID 2284042). Put shortly:
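Developmental network assay measuring how 12-day exposure of rat cortical neuron cultures alters bursting on extracellular MEA recordings. Values are AUC of well-mean burst rate across four recording days, relative to DMSO vehicle.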

A short description of assay [14]: CCTE_Shafer_MEA_dev_bursting_electrodes_number: CCTE's Neural Network Formation Assay for Number of Bursting Electrodes, Shafer Lab (AID 2284043; active means hit-call score of the fitted dose curve at least 0.9, where 1 is the maximum;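 on AC50: potency is for loss of bursting electrodes relative to DMSO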). Put shortly: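 Primary rat cortical neurons were cultured on PEI-coated 48-well MEA plates (16 electrodes/well) and exposed from plating through day 12, with compound renewed at feeds on DIV 5 and 9. Electrodes bursting ≥1 per 2 min were counted on DIV 5, 7, 9, 12; trapezoidal AUC taken.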

Assay [15] is described as follows: CCTE_Shafer_MEA_dev_per_burst_interspike_interval: CCTE's Neural Network Formation Assay for Burst Interspike Interval, Shafer Lab (AID 2284044).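 Further: mean spike spacing inside bursts as AUC over recordings on days 5 7 9 12.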 Put shortly:
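Mean interspike interval within single-electrode bursts, averaged over bursting electrodes, from rat cortical cultures on MEA plates recorded on days 5, 7, 9 and 12. Continuous compound exposure from plating; trapezoidal AUC fitted downward relative to DMSO.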

A short description of assay [16]: CCTE_Shafer_MEA_dev_burst_duration_mean: CCTE's Neural Network Formation Assay for Mean Burst Duration, Shafer Lab (AID 2284045). In outline:
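Primary rat cortical neurons on PEI-coated 16-electrode MEA wells, exposed from plating through day 12 with compound renewed at DIV 5 and 9; spontaneous activity recorded days 5, 7, 9, 12. Well-mean burst duration collapsed as trapezoidal AUC, fitted for loss versus DMSO.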

Assay [17] is described as follows: CCTE_Shafer_MEA_dev_interburst_interval_mean: CCTE's Neural Network Formation Assay for Mean Interburst Interval, Shafer Lab (AID 2284046).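 Further: well-mean interburst interval of bursting electrodes as AUC over four recording days; curve fitted for decrease in interburst interval relative to DMSO.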 Put shortly: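 Network formation assay in primary rat cortical cultures, exposed from DIV 0 to 12. Mean interburst interval per well, integrated as AUC over four recordings.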
The target of assay [18] is Estrogen receptor (Homo sapiens) (UniProt P03372). In words: CCTE_Deisenroth_AIME_384WELL_LUC_Active: CCTE's 384-well Estrogen Receptor Transactivation Assay with AIME metabolic competence (ERTA luciferase; metabolism positive), Deisenroth Lab (AID 2284030; active means hit-call score of the fitted dose curve at least 0.9, where 1 is the maximum). Put shortly: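 VM7Luc4E2 breast cells were given, for 24 hours, medium pre-incubated for 2 hours with parent chemical (0.002-200 uM, 10 concentrations) and alginate-encapsulated phenobarbital/beta-naphthoflavone-induced rat hepatic S9. Luciferase gain of signal was fitted against 17beta-estradiol; n=4 or more.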

Assay [19] has the same target. In words: CCTE_Deisenroth_AIME_384WELL_LUC_Inactive: CCTE's 384-well Estrogen Receptor Transactivation Assay without AIME metabolic competence (ERTA luciferase; metabolism negative), Deisenroth Lab (AID 2284038; active means hit-call score of the fitted dose curve at least 0.9, where 1 is the maximum;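 further: hits raise estrogen receptor luciferase signal so potencies reflect agonists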). In outline:
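Chemicals (10-point series, 0.002 - 200 uM) were incubated 2 hours with alginate-water microsphere lids lacking S9, then the conditioned medium was transferred to VM7Luc4E2 breast cells for 24 hour. Luciferase induction was read by bioluminescence, fitted upward relative to 17beta-estradiol.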

Chain of Estrogen receptor (Homo sapiens) (P03372 whole entry, looked up): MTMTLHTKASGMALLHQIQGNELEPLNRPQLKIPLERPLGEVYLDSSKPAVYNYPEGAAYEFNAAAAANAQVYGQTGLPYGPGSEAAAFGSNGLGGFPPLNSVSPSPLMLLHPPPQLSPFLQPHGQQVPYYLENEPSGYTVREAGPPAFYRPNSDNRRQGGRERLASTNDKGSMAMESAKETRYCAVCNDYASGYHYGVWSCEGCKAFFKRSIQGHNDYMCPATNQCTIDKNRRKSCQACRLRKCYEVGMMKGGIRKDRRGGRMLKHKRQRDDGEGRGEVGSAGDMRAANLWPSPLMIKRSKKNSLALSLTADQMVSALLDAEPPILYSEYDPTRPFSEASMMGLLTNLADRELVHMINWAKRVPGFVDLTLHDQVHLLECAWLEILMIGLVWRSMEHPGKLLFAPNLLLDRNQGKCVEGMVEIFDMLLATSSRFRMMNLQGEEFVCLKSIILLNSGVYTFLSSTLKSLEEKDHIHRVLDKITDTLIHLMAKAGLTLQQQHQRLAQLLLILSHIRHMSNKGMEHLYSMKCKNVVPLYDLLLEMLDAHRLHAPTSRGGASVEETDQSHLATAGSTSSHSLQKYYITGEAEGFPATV

As to `Nc1ccc(Oc2ccc(N)cc2)cc1`, the result in [1] was inactive.

Broadly, the AC50 is the midpoint of the concentration-response curve, whichever way the signal moves. In the case of `Oc1ccc2ccc3cccc4ccc1c2c34`, the AC50 in assay [1] was 88.4 µM (active). The molecule was called inactive in [2].

In the case of `CCCCCCCCn1sccc1=O`, the AC50 in assay [3] was 7.57 µM (active); in assay [4] it was 6.8 µM (active); in assay [5], 8.61 µM (active); in assay [7], 11.5 µM (active); in [8], 6.04 µM (active); in assay [1] it was 196 µM (active). Also, the figures for the AC50 in assay [2] and in assay [9] were 93.9 µM (active) and 14 µM (active), respectively. Also, the molecule was classed as inactive in [6].

For the molecule `CN(C)[C@@H]1C(=O)C(C(N)=O)=C(O)[C@@]2(O)C(=O)C3=C(O)c4c(O)cccc4[C@@](C)(O)[C@H]3C[C@@H]12`, the call in assay [10], in assay [11], in assay [1], in [12], in assay [13] and in assay [14] was inactive. In addition, the molecule was classed as inactive in assay [15], in assay [16] and in assay [17]. Also, in [2], the AC50 is 103 µM (active).

Take `Nc1ccc(Cl)cc1N`: the result in assay [2] was inactive.

For the molecule `O=[N+]([O-])c1ccc(Oc2ccc(Cl)cc2Cl)cc1`, the AC50 in assay [3] is 10.8 µM (active); in [4], 20 µM (active); in [5], 20 µM (active); in [7], 10.9 µM (active); in [8], 10.9 µM (active). Moreover, the call in assay [6], in [1] and in assay [2] was inactive.

Turning to `c1ccc(N=Nc2ccccc2)cc1`, the result in [3], in assay [4], in [6], in [7], in assay [8] and in [1] was inactive. Besides, in assay [2], the molecule was classed as inactive. Moreover, the AC50 in [5] is 5.14 µM (active).

With `O=C1CCCO1`, in [1], the outcome was inactive.

On to `CCOC(=O)[C@]1(c2ccccc2)Oc2ccccc2[C@@H]1N`, for which the outcome in assay [1] and in assay [2] was inactive.

For `C1=Cc2cccc3cccc1c23`, the result in assay [10], in [11], in [12], in assay [13], in [14] and in [15] was inactive. The molecule was called inactive in [16] and in [17].

For `OCCCBr`, the molecule was classed as inactive in assay [18], in assay [1], in assay [19], in assay [2] and in [9].

For the molecule `O=C(Nc1ccccc1)c1ccccc1I`, the values for the AC50 in assay [18], in assay [19] and in assay [9] were 38.4 µM (active), 23.7 µM (active) and 6.87 µM (active), respectively. The outcome in assay [2] was inactive.

In the case of `CNC(=O)Oc1cccc2c1OC(C)(C)C2`, the half-maximal activity concentration (AC50) in assay [18] was 100 µM (active); in [11], 15.5 µM (active); in [19] it was 53.8 µM (active); in assay [12] it was 17 µM (active) and 49.6 µM (active); in [9], 45.4 µM (active); in assay [14] it was 15 µM (active) and 76.8 µM (active). Besides, the molecule was called inactive in assay [10], in assay [11], in [2], in [13], in assay [15] and in [16]. Also, in assay [17], the molecule was classed as inactive.

On to `OCCOCCO`, for which the outcome in [18], in assay [10], in [11], in [1], in assay [19] and in assay [2] was inactive. Moreover, the molecule was classed as inactive in [12], in assay [13], in [14], in [15], in [16] and in assay [17].

In the case of `Nc1cc(Cl)cc(C(=O)O)c1Cl`, the molecule was called inactive in [10], in assay [11], in [12], in [13], in assay [14] and in assay [15]. In addition, the result in assay [16] and in assay [17] was inactive.

Turning to `Cc1ccc([N+](=O)[O-])cc1`, the call in assay [18], in assay [1], in assay [19], in assay [2] and in [9] was inactive.

Consider `CCNS(=O)(=O)C(F)(F)C(F)(F)C(F)(F)C(F)(F)C(F)(F)C(F)(F)C(F)(F)C(F)(F)F`, for which the result in assay [10], in assay [1], in assay [13], in assay [15], in assay [16] and in assay [17] was inactive. Further, the AC50 in [11] is 15 µM (active) and 3.54 µM (active); in [12], 7.41 µM (active) and 2.98 µM (active); in [14], 15 µM (active) and 2.98 µM (active).
